# Activity calls are given as the source filed them. Unless noted, the rule behind the calls is not given here.
# Assays:
# [1] = compound effects on lung adenocarcinoma cell viability – A549, calcein-AM fluorescence, 48 h, basal, profiling panel (AID 1162); details: higher = more signal; note: test concentration not given here
# [2] = compound effects on differentiated 3T3-L1 adipocyte viability – cell-based, 3T3-L1 adipocytes, calcein-AM fluorescence, 48 h, basal, profiling panel (AID 1163); details: 3T3-L1 adipocytes viability, higher = more signal; note: test concentration not given here
# [3] = compound effects on hepatocellular carcinoma cell viability – HepG2, calcein-AM fluorescence, 48 h, basal, profiling panel (AID 1164); details: higher = more signal; note: test concentration not given here
# [4] = compound effects on multiple myeloma cell viability – MM1S, calcein-AM fluorescence, 48 h, basal, profiling panel (AID 1165); details: higher = more signal;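 note: viability of MM1S multiple myeloma cells under basal unstimulated conditions; test concentration not given here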
# [5] = calcein-AM signal in unstimulated myeloma cells – cell-based, calcein-AM fluorescence, 48 h, PK04 Diversity Set, profiling panel (AID 1166); details: RPMI8226 myeloma viability, higher = more signal;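 note: cells grown under basal conditions without added stimulus; test concentration not given here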
# [6] = JC-1 mitochondrial signal, unstimulated HepG2 cells – cell-based, JC-1 fluorescence, 24 h, 100 nL compound, profiling panel (AID 1167); details: HepG2 mitochondrial potential, higher = more signal; note: test concentration not given here
# [7] = JC-1 mitochondrial signal, unstimulated adipocytes – cell-based, JC-1 fluorescence, 3T3-L1 adipocytes, 24 h, 100 nL compound, profiling panel (AID 1168); details: JC-1 mitochondrial fluorescence, higher = more signal, called active from +8 up or from −8 down; note: test concentration not given here
# [8] = JC-1 mitochondrial signal, unstimulated myeloma cells – cell-based, JC-1 fluorescence, RPMI8226, 24 h, 100 nL compound, profiling panel (AID 1169); details: JC-1 mitochondrial potential fluorescence, higher = more signal; note: test concentration not given here
# [9] = JC-1 mitochondrial signal, unstimulated MM1S myeloma – cell-based, JC-1 fluorescence, 24 h, 100 nL compound, profiling panel (AID 1170); details: MM1S mitochondrial potential, higher = more signal; note: test concentration not given here
# [10] = resazurin metabolic signal in A549 cells – cell-based, resazurin fluorescence, 24 h, PK04 Diversity Set, profiling panel (AID 1171); details: A549 viability, higher = more signal, called active from +8 up or from −8 down; note: test concentration not given here
# [11] = resazurin metabolic signal in HepG2 cells – cell-based, resazurin fluorescence, 24 h, PK04 Diversity Set, profiling panel (AID 1172); details: HepG2 viability, higher = more signal; note: test concentration not given here
# [12] = budding yeast growth changes without added modifier – OD600, strain BY4716, 24 h, basal condition, primary screen (AID 1173); details: S. cerevisiae BY4716 growth, OD600, 24 h; higher = more signal, called active from +8 up or from −8 down
# [13] = viability profiling in MM1S myeloma cells – cell-based, resazurin fluorescence, basal, 24 h, PK04 Diversity Set, profiling panel (AID 1174); details: higher = more signal, called active from +8 up or from −8 down; note: test concentration not given here
# [14] = molecular target: Dihydroorotate dehydrogenase (quinone), mitochondrial (Plasmodium falciparum (isolate 3D7)) (UniProt Q08210); assay: inhibition of P. falciparum DHODH – biochemical, C-terminal His tag, absorbance 600 nm, primary screen (AID 1175); details: PfDHODH enzyme, DCIP absorbance 600 nm; higher = more signal, called active from +8 up or from −8 down;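 note: recombinant parasite enzyme with a five histidine tag at its C terminus; test concentration not given here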
# [15] = inhibition of PAO1 biofilm formation – strain PAO1, LB-PBS medium, absorbance 600 nm, primary screen (AID 1176); note: test concentration not given here; details: P. aeruginosa PAO1 growth/biofilm, A600, 12 h; higher = more signal
# [16] = growth modulation of vineyard yeast isolate – strain RM11-1a, OD600, basal, 24 h, primary screen (AID 1177);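 note: cultures grown under basal conditions with no added stressor; test concentration not given here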; details: S. cerevisiae RM11-1a growth, OD600, 24 h; higher = more signal, called active from +8 up or from −8 down
# [17] = growth of efflux-deficient E. coli DRC39 – strain DRC39, OD650, 24 h, E. coli filamentation inducers, primary screen (AID 1178);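 note: growth measured as culture turbidity by optical density at 650 nm; test concentration not given here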; details: E. coli DRC39 acrAB, higher = more signal, called active from +8 up or from −8 down
# [18] = growth of efflux-deficient E. coli DRC39 – strain DRC39, OD650, 48 h, E. coli filamentation inducers, primary screen (AID 1179);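 note: screen aims at cell division blockers that make cells filament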; details: E. coli DRC39 delta-acrAB growth, higher = more signal, called active from +8 up or from −8 down
# [19] = viability profiling in RPMI8226 myeloma cells – cell-based, resazurin fluorescence, basal, 24 h, PK04 Diversity Set, profiling panel (AID 1180); details: higher = more signal;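 note: RPMI8826 multiple myeloma cell line at 5000 cells per well; test concentration not given here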
# [20] = molecular target: E3 ubiquitin-protein ligase XIAP (Homo sapiens) (UniProt P98170); assay: small molecules binding XIAP protein – biophysical, small-molecule microarray, fluorescence 635 nm, primary screen (AID 1181); details: higher = more signal;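 note: score merges 667 nm emission and signal to noise over triplicate slides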
# E3 ubiquitin-protein ligase XIAP (Homo sapiens), sequence (P98170 whole entry, looked up): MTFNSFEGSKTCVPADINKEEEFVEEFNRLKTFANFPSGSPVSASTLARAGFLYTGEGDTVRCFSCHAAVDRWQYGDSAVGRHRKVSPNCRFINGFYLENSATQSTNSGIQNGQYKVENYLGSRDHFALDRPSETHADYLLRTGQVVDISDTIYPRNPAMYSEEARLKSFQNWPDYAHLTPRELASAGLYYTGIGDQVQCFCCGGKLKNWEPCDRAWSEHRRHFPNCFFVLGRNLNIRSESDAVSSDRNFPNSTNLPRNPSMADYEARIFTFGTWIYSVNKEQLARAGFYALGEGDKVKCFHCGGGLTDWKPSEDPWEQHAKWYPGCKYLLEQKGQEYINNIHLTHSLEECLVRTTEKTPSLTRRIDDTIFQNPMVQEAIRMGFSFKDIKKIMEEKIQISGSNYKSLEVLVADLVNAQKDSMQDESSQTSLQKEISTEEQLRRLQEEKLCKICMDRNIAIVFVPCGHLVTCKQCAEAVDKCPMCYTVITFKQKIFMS
# Dihydroorotate dehydrogenase (quinone), mitochondrial (Plasmodium falciparum (isolate 3D7)), sequence (Q08210 whole entry, looked up): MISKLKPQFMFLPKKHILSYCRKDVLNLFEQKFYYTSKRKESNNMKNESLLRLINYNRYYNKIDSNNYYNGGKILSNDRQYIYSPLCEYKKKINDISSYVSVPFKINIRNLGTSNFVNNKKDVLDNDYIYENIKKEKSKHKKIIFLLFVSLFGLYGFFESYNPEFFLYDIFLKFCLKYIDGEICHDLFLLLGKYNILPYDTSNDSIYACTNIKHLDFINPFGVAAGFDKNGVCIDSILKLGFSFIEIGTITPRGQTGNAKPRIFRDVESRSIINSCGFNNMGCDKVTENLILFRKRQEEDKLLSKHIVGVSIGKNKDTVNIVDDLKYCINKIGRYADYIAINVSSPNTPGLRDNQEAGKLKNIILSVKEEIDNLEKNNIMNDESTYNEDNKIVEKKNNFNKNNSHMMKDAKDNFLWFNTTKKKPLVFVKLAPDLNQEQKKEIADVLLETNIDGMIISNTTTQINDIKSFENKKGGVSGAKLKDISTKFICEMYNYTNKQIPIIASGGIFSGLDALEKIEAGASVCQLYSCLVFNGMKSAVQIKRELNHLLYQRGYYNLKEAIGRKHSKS
Compound,z-score [1],z-score [2],z-score [3],z-score [4],z-score [5],z-score [6],z-score [7],z-score [8],z-score [9],z-score [10],z-score [11],z-score [12],z-score [13],composite z-score [14],z-score [15],z-score [16],z-score [17],z-score [18],z-score [19],composite z-score [20]
COCCOC(=O)N1C(=O)[C@@]2(c3cc(C#Cc4ccc(OC)cc4)ccc31)[C@H](C(=O)N1CCCCCCC1)[C@H]1C(=O)O[C@H](c3ccccc3)[C@H](c3ccccc3)N1[C@@H]2c1ccc(O)cc1,-0.938,1.07,-0.618,-0.26,-0.943,-0.73,0.88 (inactive),-0.0794,-0.559,0.545 (inactive),0.808,-0.404 (inactive),0.0013 (inactive),-0.458 (inactive),0.721 (inactive),0.868 (inactive),-0.919 (inactive),-1.22 (inactive),-0.206,-0.0501
[N-]=[N+]=NCc1ccccc1C[C@]1(C(=O)NCC(O)CO)N=C(c2ccc(OCCCO)cc2)O[C@H]1c1ccccc1CN=[N+]=[N-] (stereo not given in full),-0.905,1.01,-0.426,-2.3,-2.6,0.136,-0.323 (inactive),-1.02,-0.555,-0.402 (inactive),-0.459,-0.804 (inactive),-0.449 (inactive),-0.212 (inactive),1.09 (inactive),0.18 (inactive),0.78 (inactive),-0.012 (inactive),-0.881,-0.149
COCCCNC(=O)[C@@H]1c2ccccc2C(=O)N(Cc2ccccc2C(F)(F)F)[C@H]1c1ccc(CO)cc1,2.1,1.29,1,0.7,0.237,2.55,-0.0216 (inactive),-0.213,0.872,1.8 (inactive),0.816,-0.756 (inactive),1.51 (inactive),-0.955 (inactive),-0.727 (inactive),0.186 (inactive),0.414 (inactive),0.0948 (inactive),1.48,-0.138
C=CCNC(=O)[C@H]1[C@@H]2C(=O)O[C@@H](c3ccccc3)[C@@H](c3ccccc3)N2[C@@H](c2ccccc2OCCO)[C@]12C(=O)N(C(=O)OCCOC)c1ccc(C#CC3=CCCCC3)cc12,-1.51,0.963,-0.882,-3.35,-3.88,0.215,1.06 (inactive),-0.924,-1.49,-1.02 (inactive),-1.22,1.22 (inactive),-5.62 (inactive),1.09 (inactive),1.37 (inactive),2.81 (inactive),-0.29 (inactive),0.286 (inactive),-4.42,0.106
NCCCCCNC(=O)[C@@H]1C[C@@H]2C(=O)N[C@@H](CCCCN)C(=O)N2[C@@H]1c1cccc(OCCO)c1,0.338,0.337,0.68,0.89,0.269,0.0184,1.37 (inactive),-0.698,-0.362,0.714 (inactive),1.03,0.198 (inactive),1.11 (inactive),-0.308 (inactive),-0.105 (inactive),-0.0041 (inactive),0.928 (inactive),1.22 (inactive),1,-0.399
CC(CO)N1C(=O)[C@@H]2C3C(=O)OCCC/C=C\[C@H]3OC23C=CCN(Cn2nnc4ccccc42)C(=O)[C@@H]13 (stereo not given in full),0.0034,-0.126,0.789,1.76,0.285,0.567,0.425 (inactive),0.222,-1.33,-0.0257 (inactive),0.256,-0.159 (inactive),0.595 (inactive),-2.72 (inactive),0.205 (inactive),0.549 (inactive),0.935 (inactive),0.829 (inactive),0.605,0.0511
Cc1ccc(S[C@]2(C(=O)NC3CC3)CC(=O)N(Cc3ccccc3Cl)[C@@H]2c2ccc(CO)cc2I)cc1,0.0293,0.0656,0.556,-2.36,-2.05,0.474,0.515 (inactive),-0.498,-1.45,-0.889 (inactive),-0.451,-4.44 (inactive),-3.72 (inactive),-2.13 (inactive),0.348 (inactive),-0.526 (inactive),0.17 (inactive),0.932 (inactive),-1.61,-0.0118
CN(C)CCCNC(=O)[C@@H]1c2ccccc2C(=O)N(Cc2ccc(OC(F)(F)F)cc2)[C@H]1c1ccc(CO)cc1,1.71,1.91,-0.0979,0.584,-2.39,3.72,-0.463 (inactive),-0.114,-1.13,0.989 (inactive),-0.39,0.0639 (inactive),0.983 (inactive),0.853 (inactive),0.407 (inactive),1 (inactive),0.897 (inactive),-0.193 (inactive),0.818,-0.117
O=C1NCC(=O)N2[C@@H]1C[C@@H](C(=O)O)[C@H]2c1ccc(O)cc1,0.391,-0.0074,-0.084,-2.79,-0.0676,0.429,-0.799 (inactive),0.233,-0.775,0.249 (inactive),0.153,-0.231 (inactive),0.393 (inactive),-0.273 (inactive),0.463 (inactive),0.414 (inactive),-0.42 (inactive),-0.0242 (inactive),0.205,0.0374
